Measured values: PubChem BioAssay AID1645883 (National Center for Advancing Translational Sciences (NCATS), 2021)
Several values for one entry are separate records, joined by “and”; a condition that tells them apart may be missing. Equal values may be shown once. Out of some 16,000 compounds screened, about 160 (1%) were called active. Roughly 8% stayed inconclusive and do not appear here. Calls follow the shape of the dose curve; as a rule, active = well fitted activation curve with a large enough effect; inconclusive = small, poorly fitted or top-dose-only effect; inactive = no such curve, though single readings can be large or run the other way. Only a selection was taken, and actives are over-represented in it overall.

These molecules were tested against Rap guanine nucleotide exchange factor 3 (Homo sapiens) (UniProt O95398) (assay: Validation qHTS for agonist of cAMP-regulated guanine nucleotide exchange factor 3 (EPAC1)). Settings: EPAC1 Rap1b BODIPY-GDP exchange, fluorescence; max response: hits give high values, percent of cAMP control response.
Chain of Rap guanine nucleotide exchange factor 3 (Homo sapiens) (O95398 whole entry, looked up): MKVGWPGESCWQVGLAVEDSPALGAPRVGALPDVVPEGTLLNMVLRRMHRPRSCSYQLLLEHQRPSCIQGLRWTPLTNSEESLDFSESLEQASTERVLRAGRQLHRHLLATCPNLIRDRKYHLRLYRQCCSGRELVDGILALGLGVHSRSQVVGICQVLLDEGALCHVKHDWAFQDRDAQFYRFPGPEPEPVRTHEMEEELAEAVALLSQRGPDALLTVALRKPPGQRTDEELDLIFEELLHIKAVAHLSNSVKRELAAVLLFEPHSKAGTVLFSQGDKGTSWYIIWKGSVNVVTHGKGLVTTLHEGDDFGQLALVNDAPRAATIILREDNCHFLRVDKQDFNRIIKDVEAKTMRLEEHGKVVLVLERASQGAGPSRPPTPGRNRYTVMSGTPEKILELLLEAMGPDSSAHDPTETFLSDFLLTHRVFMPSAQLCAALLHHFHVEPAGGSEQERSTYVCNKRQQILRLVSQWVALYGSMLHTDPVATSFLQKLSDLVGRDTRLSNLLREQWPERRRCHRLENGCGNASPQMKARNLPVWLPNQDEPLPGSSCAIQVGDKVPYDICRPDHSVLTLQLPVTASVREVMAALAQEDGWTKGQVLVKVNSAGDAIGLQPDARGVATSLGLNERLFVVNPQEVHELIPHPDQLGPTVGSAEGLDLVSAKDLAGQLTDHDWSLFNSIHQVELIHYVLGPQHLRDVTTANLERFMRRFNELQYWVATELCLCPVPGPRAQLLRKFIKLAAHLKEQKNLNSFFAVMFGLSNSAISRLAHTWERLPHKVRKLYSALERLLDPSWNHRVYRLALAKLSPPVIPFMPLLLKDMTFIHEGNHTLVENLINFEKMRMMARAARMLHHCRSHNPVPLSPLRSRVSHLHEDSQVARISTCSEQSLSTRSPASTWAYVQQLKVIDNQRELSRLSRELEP
Text: Assay Provider (PI): Xiaodong Cheng Ph.D.
The University of Texas Medical Branch, […], TX
In multi-cellular eukaryotic organisms, the effects of cAMP are transduced by two ubiquitously-expressed intracellular cAMP receptors, the classic protein kinase A/cAMP-dependent protein kinase (PKA/cAPK) and the more recently discovered exchange protein directly activated by cAMP/cAMP-regulated guanine nucleotide exchange factor (EPAC/cAMP-GEF). Both PKA and EPAC are ubiquitously expressed in all tissues, and an increase in intracellular cAMP levels will lead to the activation of both PKA and EPAC. Therefore, careful dissections of the individual role and relative contribution of EPAC and PKA within the overall cAMP signaling in various model systems are critical for further elucidating the mechanism of cAMP signaling. To date no EPAC-specific antagonists and agonist, as well as isoform-specific agonists have been reported, and developing EPAC-specific pharmacological probes to determine the physiological functions that EPAC play in the overall cAMP-mediated signaling remains a major challenge within the research field. Furthermore, identified regulators of EPAC may lead to new mechanism-based therapeutic strategies specifically targeting the EPAC / cAMP-signaling components as EPAC has been implicated to play important roles in major human pathological conditions such as diabetes, heart disease, and cancer.
This qHTS will be used to screen the Molecular Libraries Small Molecule Repository (MLSMR) as a concentration-titration series using the NCGC unique quantitative screening (qHTS) platform to find activators for EPAC1. In addition, this assay will also be used as a counterscreen for the EPAC2 qHTS. This fluorescent based assay is developed and validated for EPAC1 that measures exchange using EPAC effector Rap1 complex with BODIPY-GDP, a GDP analog with a tethered fluorophores. Activators are identified by monitoring the change in fluorescence signal as the exchanged free BODIPY-GDP has a reduced fluorescence compared to Rap1-bound BODIPY-GDP. Increase in signal (activation) is the desired outcome for the EPAC1 agonist while no activity in this assay is desired for the EPAC2 agonist counterscreen.
[1] de Rooij, J., Zwartkruis, F. J., Verheijen, M. H., Cool, R. H., Nijman, S. M., Wittinghofer, A., and Bos, J.L. (1998) Nature 396, 474-477.
Briefly, three uL of reagents (100 nM EPAC1, 250 nM RAP1B-BODIPY-GDP, 50 uM GDP) were dispensed into a 1536-well Greiner black solid-bottom medium binding assay plate. Controls and test compounds (23 nL) were transferred to the plate via a Kalypsys pin tool equipped with a 1536-pin array. The plates were centrifuged at 1,000 rpm for 15 seconds followed by 5 minute incubation at room temperature. The assay plates were read at 5 minute intervals for 30 minutes in the ViewLux plate reader using 480nm excitation and 540nm emission filters. The results were normalized to the agonist positive control of 6.5 mM cAMP.
% is scaled to controls: 0 for no effect and ±100 for the full control effect.
Also: nearly all actives have a fitted effect of over 70% in size.

Max response, inactive:
CC(C)C1=CC2=CC[C@@H]3[C@](C)(CO)CCC[C@]3(C)C2CC1 (stereo partly specified) -8.55%
O=C1NS(=O)(=O)c2ccccc21 -6.7% and 22.2%
COc1cc(=O)n2c(c1C(=O)N(C)Cc1nonc1C)CCN(C(=O)c1ccc(C)cc1C)CC2 -17.4%
CC(C)NC(=O)N1CCCC2(CCN(C(=O)c3cccn3C)CC2)C1 -48.1%
O=C(O)CCCCCCCCc1cn(CN2C(=O)c3ccccc3C2=O)nn1 12.5%
Cc1cccc(C)c1NC(=O)NC1=CCCN1C -23.6%
CC1(C)[C@@H]2CC[C@@]1(C)[C@H](OC(=O)CSC#N)C2 -10.5%
CC(=O)OCC(=O)[C@@]1(O)CCC2C3CCC4=CC(=O)CC[C@@]4(C)[C@]3(F)C(O)C[C@]21C (stereo partly specified) -5.21%
COc1cc2c(cc1OC)[C@@H](Cc1cc(OC)c(OC)c(OC)c1)[N+](C)(CCCOC(=O)CC/C=C/CCC(=O)OCCC[N+]1(C)CCc3cc(OC)c(OC)cc3[C@H]1Cc1cc(OC)c(OC)c(OC)c1)CC2 (stereo partly specified) -11.5% and 6.58%
O=C(c1ccc(F)cc1)C1CCN(CCCCc2ccccc2)CC1 -5.39%
N#Cc1cc2[nH]c(=O)c(=O)[nH]c2cc1[N+](=O)[O-] 0.579%
O=C(c1cc(C(F)(F)F)cc(C(F)(F)F)c1)N1CCC2(CCCN(c3ccccn3)C2)CC1 -45%
COc1ccccc1CNc1ncncc1-c1cccnc1 -29.8%
O=c1c(-c2ccc(F)cc2)nc2cnc(N3CCOCC3)nc2n1-c1ccccc1 -86.9%
N[C@H](C(=O)O)c1ccc(C(=O)O)c(O)c1 -1.36% and -12.7%
CCC1CN(CCNC(=O)c2cccnc2C)Cc2cc(OC)ccc2O1 (stereo unspecified) 1.97%
CC(=O)Nc1ccc(SC[C@H](Cc2ccccc2)N2CC[C@@H](C)CCC2=O)cc1 -7.47%
O=C(CN1Cc2ccccc2OC(c2ccccc2)C1)N1CCCCC1c1cccnc1 (stereo unspecified) 3.86%
CCCCCCCC/C=C\CCCCCCCC(=O)OC[C@H](CO)OC(C)=O -42.9%
O=c1c(CCc2ccccc2)nc2cncnc2n1C1CC1 26%
COc1ccc(C)cc1N1C(=O)[C@@H]2C[C@H]1CN2Cc1cccc(OC)c1O -2.66%
CN1CCN2c3ccccc3Cc3ccccc3[C@@H]2C1 -0.216%
O=P(O)(O)OC[C@H](O)CO -11.2%
CC(=O)c1ccc(F)c(-c2cc(C)cc3c2OC(CNC(=O)Cc2c[nH]c4ccccc24)C3)c1 (stereo unspecified) 24.4%
Cc1ccc(/C(=C/CN2CCCC2)c2ccccn2)cc1 -20.9%
FC(F)(F)c1ccccc1-c1nc(-n2ccnc2)c2ccccc2n1 0.971%
Nc1ncnc2c1c(I)cn2[C@@H]1C[C@H](N)[C@@H](O)[C@H]1O -1.21%
COC(=O)N1CCC[C@@]2(CCN(C(=O)NC(C)C)C2)C1 -60.9%
CS(=O)(=O)N1CCC2(CC1)CN(Cc1ccccc1)C2 -14.5%
N#CCCn1c(=O)c(-c2cc(F)cc(F)c2)nc2cnc(Oc3ccccc3)nc21 3.54%
Cc1cn(C2OC[C@@H](O)[C@@H]2CO)c(=O)[nH]c1=O (stereo partly specified) -10%
Oc1ccc(Cl)c2c1CCC2 -17.9%
CC1CC[C@@]23CCC4(C)[C@@]5(C)CCC6C(C)(C)C(O)CC[C@@]6(C)C5C=C[C@@]4(OC2=O)C3C1C (stereo partly specified) -57.5%
O=C(c1cnccn1)N1CCC2(CCCN(Cc3ccccc3)C2)CC1 -21.3%
Cc1cc(C(=O)NCC2Cc3cccc(-c4cncnc4)c3O2)c(C)o1 (stereo unspecified) 3.15%
O=C(OCCN1CCOCC1)C1(c2ccccc2)CCCCC1 0.319% and -0.482% and -4.96%
CC1=C(/C=C/C(C)=C/C=C/C(C)=C/C=C/C=C(C)/C=C/C=C(C)/C=C/C2=C(C)CCCC2(C)C)C(C)(C)CCC1 -9%
COc1ccc(C(=O)N2CCC3(CC2)CCN(c2ccccn2)CC3)cc1 -52.8%
CCCN(C/C=C\I)[C@@H]1CCc2cccc(O)c2C1 -15.6%
FC(F)(F)c1ccccc1-c1cc(NCc2ccccc2)ncn1 -105%
c1ccc2nc(C3=NCCN3)cnc2c1 0.273%
